Results on 7 compounds are retold here after PubChem BioAssay (NCI).

Among the test systems are SK-MEL-2 melanoma; EKVX NSCLC; SN12C renal; UO-31 renal; TK-10 renal; ACHN renal; CAKI-1 renal; A498 renal; CCRF-CEM leukemia; MOLT-4 leukemia; SR leukemia; RPMI-8226 leukemia; OVCAR-8 ovarian; OVCAR-5 ovarian; OVCAR-4 ovarian; SK-OV-3 ovarian; IGROV1 ovarian; OVCAR-3 ovarian; HS 578T breast; NCI/ADR-RES ovarian.
Assay in all cases: NCI-60 one-dose screen, 48 h (100 = growth as untreated, 0 = no growth, -100 = all killed)
Holding throughout (details): 10 µM unless noted

The panel holds about 83,000 compounds, 20% with a hit somewhere; the sample as a whole holds those more often.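 Testing used 96-well plates and a 48-hour single-concentration exposure. Example: -40 means 40% of the starting cells died.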 Values without a mark were called inactive. The source made the active and inactive calls. The calls were made as follows: active = growth percent below 10; inactive = the rest.

Consider `CC1CCNC(C)C1` (stereo not given), for which the growth with SK-MEL-2 melanoma is 112%; with EKVX NSCLC, 107%; in the experiment on SN12C renal it was 103%; in the experiment with UO-31 renal it was 93.2%; with TK-10 renal, 109%; in the experiment on ACHN renal, 106%. For the same compound, the growth is 101% in the experiment with CAKI-1 renal; 106% in the experiment on A498 renal; 94.4% with CCRF-CEM leukemia; 116% with MOLT-4 leukemia; 105% in the experiment with SR leukemia; 98.2% in the experiment on RPMI-8226 leukemia. For the same compound, the growth in the experiment with OVCAR-8 ovarian is 107%; with OVCAR-5 ovarian it was 113%; with OVCAR-4 ovarian, 99.6%; with SK-OV-3 ovarian, 99.6%; with IGROV1 ovarian, 116%; in the experiment with OVCAR-3 ovarian, 112%. For the same compound, the figures for the growth with HS 578T breast and with NCI/ADR-RES ovarian were 104% and 106%, respectively.
As to `Cc1ccc(C2=NN3C(C2)c2cc(Br)ccc2OC32CCN(Cc3ccccc3)CC2)o1` (stereo not given), the growth was 100% with SK-MEL-2 melanoma; 86.3% in the experiment with EKVX NSCLC; 91.5% in the experiment with SN12C renal; 58.6% in the experiment on UO-31 renal; 116% with TK-10 renal; 98.7% with ACHN renal. In addition, the growth in the experiment with CAKI-1 renal is 71.6%; with A498 renal it was 105%; with CCRF-CEM leukemia it was 80.3%; in the experiment with MOLT-4 leukemia, 79.6%; in the experiment on SR leukemia, 90.2%; with RPMI-8226 leukemia, 80.8%. The growth in the experiment with OVCAR-8 ovarian is 98.8%; in the experiment with OVCAR-5 ovarian, 109%; in the experiment with OVCAR-4 ovarian, 94.3%; with SK-OV-3 ovarian, 93.7%; with IGROV1 ovarian, 82.1%; in the experiment on OVCAR-3 ovarian, 96.6%. Moreover, the growth is 92% with HS 578T breast and 94% in the experiment with NCI/ADR-RES ovarian.
Regarding `Cc1ccc2c(C(C[N+](=O)[O-])c3ccccc3)c(-c3ccccc3)[nH]c2c1` (stereo not given), the growth in the experiment on SK-MEL-2 melanoma was 1.05% [9.5 µM] (active); with EKVX NSCLC, 42.3% [9.5 µM]; with SN12C renal, 42.2% [9.5 µM]; with UO-31 renal, 35% [9.5 µM]; in the experiment on TK-10 renal it was 43.7% [9.5 µM]; with ACHN renal, 36.7% [9.5 µM]. Also, the growth is 21.5% [9.5 µM] with CAKI-1 renal; -1.59% [9.5 µM] (active) in the experiment on A498 renal; 19.5% [9.5 µM] with CCRF-CEM leukemia; 21.2% [9.5 µM] with MOLT-4 leukemia; 25.4% [9.5 µM] with SR leukemia; 24.4% [9.5 µM] in the experiment on RPMI-8226 leukemia. The growth with OVCAR-8 ovarian is 29.6% [9.5 µM]; in the experiment with OVCAR-5 ovarian it was 52.2% [9.5 µM]; with OVCAR-4 ovarian, 59.8% [9.5 µM]; with SK-OV-3 ovarian, 19.3% [9.5 µM]; in the experiment on IGROV1 ovarian, 27.4% [9.5 µM]; in the experiment with OVCAR-3 ovarian it was 3.85% [9.5 µM] (active). The figures for the growth with HS 578T breast and with NCI/ADR-RES ovarian were 1.97% [9.5 µM] (active) and 10.9% [9.5 µM], respectively.
Consider `CCCCCCN(CCCCCC)CCC(O)c1ccc2ccccc2c1` (stereo not given), for which the growth in the experiment on SK-MEL-2 melanoma was 86.1%; with EKVX NSCLC, 71%; with SN12C renal it was 58.6%; in the experiment with UO-31 renal, 38.4%; in the experiment with TK-10 renal, 72%; with ACHN renal it was 68.7%. Also, the growth in the experiment with CAKI-1 renal is 53%; in the experiment on A498 renal, 48.3%; in the experiment on CCRF-CEM leukemia it was 41.8%; with MOLT-4 leukemia it was 45.7%; in the experiment on SR leukemia it was 0.428% (active); in the experiment on RPMI-8226 leukemia, 7.65% (active). The growth is 73.4% in the experiment on OVCAR-8 ovarian; 69.5% in the experiment with OVCAR-5 ovarian; 45.7% with OVCAR-4 ovarian; 83.5% in the experiment with SK-OV-3 ovarian; 59.6% with IGROV1 ovarian; 69.7% in the experiment with OVCAR-3 ovarian. For the same compound, the results for the growth in the experiment on HS 578T breast and with NCI/ADR-RES ovarian were 69.1% and 58%, respectively.
`CCOC(=O)c1csc(NC(=O)COc2cccc(/C=C3\CSc4ccccc4C3=O)c2)n1`: the growth with SK-MEL-2 melanoma was -49.8% (active); with EKVX NSCLC, -36.2% (active); in the experiment on SN12C renal, 74.8%; in the experiment with UO-31 renal, -35.1% (active); in the experiment on TK-10 renal, 68.6%; in the experiment with ACHN renal, 45.5%. The growth is 2.32% (active) with CAKI-1 renal; 115% with A498 renal; -61.3% (active) in the experiment with CCRF-CEM leukemia; -50.9% (active) in the experiment on MOLT-4 leukemia; -86.4% (active) in the experiment with SR leukemia; -71.2% (active) in the experiment with RPMI-8226 leukemia. In addition, the growth with OVCAR-8 ovarian was 20.3%; in the experiment on OVCAR-5 ovarian, 56.4%; in the experiment on OVCAR-4 ovarian, 83.6%; with SK-OV-3 ovarian, 35%; in the experiment on IGROV1 ovarian it was 1.28% (active); with OVCAR-3 ovarian, -25.7% (active). Also, the growth is -11% (active) with HS 578T breast and 44.1% in the experiment with NCI/ADR-RES ovarian.
Turning to `COc1ccc(/C=C/C(=O)c2cc(O)ccc2O)cc1`, the growth in the experiment on SK-MEL-2 melanoma is 101%; in the experiment with EKVX NSCLC, 93%; with SN12C renal, 93.7%; in the experiment with UO-31 renal, 73.1%; in the experiment with TK-10 renal, 95.3%; in the experiment on ACHN renal, 84.9%. The growth is 67.7% in the experiment with CAKI-1 renal; 109% in the experiment on A498 renal; 41.1% with CCRF-CEM leukemia; 79.2% in the experiment with MOLT-4 leukemia; 71.9% with SR leukemia; 45.8% in the experiment with RPMI-8226 leukemia. The growth with OVCAR-8 ovarian was 88.6%; with OVCAR-5 ovarian, 108%; in the experiment on OVCAR-4 ovarian, 136%; with SK-OV-3 ovarian, 115%; in the experiment with IGROV1 ovarian, 83.4%; in the experiment with OVCAR-3 ovarian it was 83.4%. The growth in the experiment on HS 578T breast was 106%; in the experiment with NCI/ADR-RES ovarian, 91.8%.
For the compound `O=c1c(F)cn(Cc2ccccc2CCl)c(=O)n1Cc1ccccc1CCl`, the growth in the experiment with SK-MEL-2 melanoma is 4.2% (active); in the experiment on EKVX NSCLC it was -4.31% (active); with SN12C renal, -26.5% (active); in the experiment on UO-31 renal, -80.4% (active); in the experiment with TK-10 renal, -30.8% (active); with ACHN renal, -81.8% (active). For the same compound, the growth with CAKI-1 renal is -84.5% (active); with A498 renal it was 76.3%; in the experiment with CCRF-CEM leukemia it was -42.9% (active); in the experiment with MOLT-4 leukemia, -40.3% (active); with SR leukemia it was -57.5% (active); in the experiment on RPMI-8226 leukemia, -48.6% (active). Moreover, the growth is -20.3% (active) in the experiment with OVCAR-8 ovarian; -76.8% (active) with OVCAR-5 ovarian; -15.3% (active) in the experiment with OVCAR-4 ovarian; 10.3% in the experiment with SK-OV-3 ovarian; -37.3% (active) with IGROV1 ovarian; -44.6% (active) in the experiment with OVCAR-3 ovarian. Further, the growth was -3.05% (active) in the experiment on HS 578T breast and -9.91% (active) in the experiment on NCI/ADR-RES ovarian.
